Inconclusive results are not listed. A call without a number means that no potency is given here. Active and inactive are the calls of the source. The call rests on the fitted dose curve; in most records, active means well fitted cell-killing curve with a large enough effect; inconclusive means small, poorly fitted or top-dose-only effect, or effect the other way; inactive means flat fitted curve, though single readings scatter.
assay: Compound cytotoxicity measured by an ATP content assay as a counter-screen for lead compounds in human astrocytoma cell line (SNB-19); conditions: SNB-19 astrocytoma viability, ATP luminescence; series mostly up to 46.1 µM
Protocol: National Center for Advancing Translational Sciences [NCATS] Johns Hopkins University School of Medicine Florida State University Assay Overview: Many compounds can cause cytotoxicity at high compound concentrations. […] The compound cytotoxicity may also cause side effects or toxicity in human. Thus, the compound cytotoxicity needs to be measured in each cell type and each compound incubation time - same as these in the compound screening assay. The compound cytotoxicity can be measured by cell viability assays such as the ATP content assay. We use an ATP content assay kit for cell viability measurement. It measures ATP content (level) in human astrocytoma cell line (SNB-19) using a luminescence readout that is proportional to viable cell numbers. Decrease in the luminescence signal after the compound treatment indicates reduced cell viability and cell death caused by compound treatment.
Assay Protocol Summary: The medium for SNB-19 cells is composed of RPMI 1640 (ATCC, Cat.# 30-2001), 10% fetal bovine serum (FBS) (GE healthcare Life Sciences, Cat.# SH30071.03), and 1% Pen/Strep (Gibco, Cat.# 15140-122). The ATP content assay kit (PerkinElmer, Cat.# 6016731) was used to determine cell viability. The reagent was reconstituted and prepared as described by the manufacturer. Cells were seeded in 384- or 1536-well assay plates and cultured at 37 C with 5% CO2 for 16 to 20 hours. The typical cell seeding density in the 1536-well plate assay is 250 cells/well in 3ul medium for SNB-19 cells in tissue culture treated plates. Compounds were added to cells and incubated for a specific time such as 6, 24, or 72 hours before addition of the reagent mixture of the ATP content assay kit at 1:1 ratio. After incubation at room temperature for 10 minutes, the luminescence intensity in assay plates was measured using a ViewLux plate reader (PerkinElmer). […] The percentage inhibitions of the decreased cell viability by small molecules were then calculated that indicate compound cytotoxicity.

Structure (SMILES)	Potency
CC(C)N[C@@H]1CCn2c(=O)[nH]c3cccc(c32)[C@@H]1O	inactive
CC(C)[N+](C)(CCC(C(N)=O)(c1ccccc1)c1ccccc1)C(C)C	inactive
Oc1ccc([C@H]2CNCc3c2ccc(O)c3O)cc1O	inactive
COc1cccc2c1C(=O)c1c(O)c3c(c(O)c1C2=O)C[C@@](O)(C(=O)CO)CC3OC1CC(N2CCOC(OC)C2)C(O)C(C)O1 (some centres undefined)	inactive
CC(C)[C@H]1C(=O)N[C@H](CO)Cc2c[nH]c3cccc(c23)N1C	inactive
CC(O)CN1CCN(CC(=O)[O-])CCN(CC(=O)[O-])CCN(CC(=O)[O-])CC1.[Gd+3] (centres undefined)	inactive
O=S(=O)(CC1CS1)c1ccc(Oc2ccccc2)cc1 (centres undefined)	inactive
COP(=S)(OC)SCN1C(=O)c2ccccc2C1=O	inactive
S=C(SSC(=S)N1CCCCC1)N1CCCCC1	inactive
O=C1CCC[C@@H]2[C@H]3CCCN4CCC[C@@H](CN12)[C@@H]34	inactive
CN1CC[C@@]2(C)c3cc(OC(=O)Nc4ccccc4)ccc3N(C)[C@@H]12	inactive
Cc1ccc([N+](=O)[O-])[c]2c1[O][Hg]2	5.48 µM (active)
O=C1C=CC[C@@H]2[C@H]3CCCN4CCC[C@@H](CN12)[C@@H]34	inactive
CC[n+]1c(-c2ccccc2)c2cc(N)ccc2c2ccc(N)cc21	inactive
